Screen size: about 5,500 compounds; about 2,000 (36%) were called active. Another 18% or so got no clear call; they are omitted. Rule as the data show it: active = normalized growth mostly below about 0.91 (no sharp cut-off); inconclusive = no clear call, values can overlap the other calls; inactive = mostly above about 0.92. The list shows a part of the results.
Test: chemical genetic growth profiling, strain panel (AID 1159580);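 also: tested at 20 µM; growth read once vehicle control cultures reached saturation at 30 °C; 1 = growth at the plate median or of vehicle wells; lower values mean less growth of the strain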
Details: growth OD

Measured: normalized growth

O=c1c(-c2ccccc2)coc2cc(O)cc(O)c12
inactive: S. cerevisiae deletion strains, locus YAL021C, strain ccr4, active compounds read low 0.977 | S. cerevisiae deletion strains, locus YAL026C, strain drs2, active compounds read low 0.927 | S. cerevisiae deletion strains, locus YAL030W, strain snc1, active compounds read low 0.99 | S. cerevisiae deletion strains, locus YBL061C, strain skt5, active compounds read low 0.978 | S. cerevisiae deletion strains, locus YBR009C, strain hhf1, active compounds read low 0.946 | S. cerevisiae deletion strains, locus YBR021W, strain FUR4, active compounds read low 0.859 | S. cerevisiae deletion strains, locus YBR023C, strain chs3, active compounds read low 0.967 | S. cerevisiae deletion strains, locus YBR171W, strain sec66, active compounds read low 1.01 | S. cerevisiae deletion strains, locus YBR231C, strain swc5, active compounds read low 0.965 | S. cerevisiae deletion strains, locus YBR279W, strain paf1, active compounds read low 1 | S. cerevisiae deletion strains, locus YCL011C, strain gbp2, active compounds read low 0.969 | S. cerevisiae deletion strains, locus YCL016C, strain dcc1, active compounds read low 0.983 | S. cerevisiae deletion strains, locus YCL061C, strain MRC1, active compounds read low 0.961 | S. cerevisiae deletion strains, locus YCL069W, strain vba3, active compounds read low 1 | S. cerevisiae deletion strains, locus YCR088W, strain abp1, active compounds read low 1.01 | S. cerevisiae deletion strains, locus YDL005C, strain med2, active compounds read low 1.04 | S. cerevisiae deletion strains, locus YDL040C, strain nat1, active compounds read low 1.01 | S. cerevisiae deletion strains, locus YDR001C, strain nth1, active compounds read low 1.01 | S. cerevisiae deletion strains, locus YDR069C, strain doa4, active compounds read low 0.903 | S. cerevisiae deletion strains, locus YDR159W, strain sac3, active compounds read low 1.08 | S. cerevisiae deletion strains, locus YDR195W, strain ref2 1.03 | S. cerevisiae deletion strains, locus YDR297W, strain sur2, active compounds read low 0.977 | S. cerevisiae deletion strains, locus YDR334W, strain swr1, active compounds read low 0.995 | S. cerevisiae deletion strains, locus YDR335W, strain msn5, active compounds read low 0.993 | S. cerevisiae deletion strains, locus YDR392W, strain spt3, active compounds read low 0.913 | S. cerevisiae deletion strains, locus YEL003W, strain gim4, active compounds read low 0.971 | S. cerevisiae deletion strains, locus YEL037C, strain rad23, active compounds read low 0.981 | S. cerevisiae deletion strains, locus YEL061C, strain CIN8 (second series), active compounds read low 1.02 | S. cerevisiae deletion strains, locus YER015W, strain faa2, active compounds read low 0.979 | S. cerevisiae deletion strains, locus YER016W, strain bim1, active compounds read low 1.01 | S. cerevisiae deletion strains, locus YER111C, strain swi4, active compounds read low 0.963 | S. cerevisiae deletion strains, locus YER155C, strain BEM2 (second series), active compounds read low 0.982 | S. cerevisiae deletion strains, locus YER167W, strain BCK2, active compounds read low 0.911 | S. cerevisiae deletion strains, locus YFR010W, strain ubp6, active compounds read low 0.937 | S. cerevisiae deletion strains, locus YGL167C, strain pmr1, active compounds read low 1.01 | S. cerevisiae deletion strains, locus YGL173C, strain kem1, active compounds read low 0.991 | S. cerevisiae deletion strains, locus YGL227W, strain vid30, active compounds read low 1.02 | S. cerevisiae deletion strains, locus YGL240W, strain doc1, active compounds read low 0.935 | S. cerevisiae deletion strains, locus YGL253W, strain hxk2, active compounds read low 0.972 | S. cerevisiae deletion strains, locus YHR013C, strain ard1, active compounds read low 0.992 | S. cerevisiae deletion strains, locus YHR027C, strain rpn1, active compounds read low 0.998 | S. cerevisiae deletion strains, locus YHR094C, strain hxt1, active compounds read low 0.936 | S. cerevisiae deletion strains, locus YHR142W, strain chs7, active compounds read low 0.946 | S. cerevisiae deletion strains, locus YIL073C, strain SPO22, active compounds read low 0.76 | S. cerevisiae deletion strains, locus YJL092W, strain hpr5, active compounds read low 0.993 | S. cerevisiae deletion strains, locus YJL095W, strain BCK1 (second series), active compounds read low 0.996 | S. cerevisiae deletion strains, locus YJL115W, strain asf1, active compounds read low 1.02 | S. cerevisiae deletion strains, locus YJL129C, strain trk1, active compounds read low 1 | S. cerevisiae deletion strains, locus YJL154C, strain vps35, active compounds read low 1.02 | S. cerevisiae deletion strains, locus YJL164C, strain tpk1, active compounds read low 0.934 | S. cerevisiae deletion strains, locus YJL166W, strain qcr8, active compounds read low 0.966 | S. cerevisiae deletion strains, locus YJL168C, strain set2, active compounds read low 0.973 | S. cerevisiae deletion strains, locus YJL187C, strain SWE1, active compounds read low 0.992 | S. cerevisiae deletion strains, locus YJR075W, strain HOC1, active compounds read low 0.884 | S. cerevisiae deletion strains, locus YKL068W, active compounds read low 0.951 | S. cerevisiae deletion strains, locus YKL160W, strain elf1, active compounds read low 0.974 | S. cerevisiae deletion strains, locus YKL190W, strain CNB1, active compounds read low 0.929 | S. cerevisiae deletion strains, locus YKR026C, strain gcn3, active compounds read low 1 | S. cerevisiae deletion strains, locus YKR091W, strain srl3, active compounds read low 1.01 | S. cerevisiae deletion strains, locus YLL001W, strain dnm1, active compounds read low 0.965 | S. cerevisiae deletion strains, locus YLL026W, active compounds read low 1 | S. cerevisiae deletion strains, locus YLL041C, strain sdh2, active compounds read low 1.01 | S. cerevisiae deletion strains, locus YLR027C, strain aat2, active compounds read low 1 | S. cerevisiae deletion strains, locus YLR102C, strain apc9, active compounds read low 0.953 | S. cerevisiae deletion strains, locus YLR221C, strain rsa3, active compounds read low 0.923 | S. cerevisiae deletion strains, locus YLR258W, strain gsy2, active compounds read low 0.982 | S. cerevisiae deletion strains, locus YLR262C, strain YPT6 (second series), active compounds read low 0.915 | S. cerevisiae deletion strains, locus YLR262C, strain YPT6, active compounds read low 0.606 | S. cerevisiae deletion strains, locus YLR320W, strain mms22, active compounds read low 0.98 | S. cerevisiae deletion strains, locus YLR342W, strain FKS1, active compounds read low 0.976 | S. cerevisiae deletion strains, locus YLR357W, strain rsc2, active compounds read low 0.881 | S. cerevisiae deletion strains, locus YLR370C, strain arc18, active compounds read low 1.01 | S. cerevisiae deletion strains, locus YLR384C, strain iki3, active compounds read low 1.02 | S. cerevisiae deletion strains, locus YML120C, strain ndi1, active compounds read low 0.963 | S. cerevisiae deletion strains, locus YMR078C, strain ctf18, active compounds read low 0.964 | S. cerevisiae deletion strains, locus YMR125W, strain sto1, active compounds read low 0.997 | S. cerevisiae deletion strains, locus YMR129W, active compounds read low 1.02 | S. cerevisiae deletion strains, locus YMR205C, strain PFK2, active compounds read low 1.02 | S. cerevisiae deletion strains, locus YMR231W, strain pep5, active compounds read low 1 | S. cerevisiae deletion strains, locus YNL071W, strain lat1, active compounds read low 1.01 | S. cerevisiae deletion strains, locus YNL209W, strain ssb2, active compounds read low 0.936 | S. cerevisiae deletion strains, locus YNL248C, strain rpa49, active compounds read low 0.989 | S. cerevisiae deletion strains, locus YNL322C, strain KRE1 (second series), active compounds read low 1.01 | S. cerevisiae deletion strains, locus YNR049C, strain mso1, active compounds read low 1.01 | S. cerevisiae deletion strains, locus YOL012C, strain htz1 0.305 | S. cerevisiae deletion strains, locus YOR001W, strain rrp6, active compounds read low 0.964 | S. cerevisiae deletion strains, locus YOR070C, strain gyp1, active compounds read low 1.01 | S. cerevisiae deletion strains, locus YOR080W, strain dia2, active compounds read low 1 | S. cerevisiae deletion strains, locus YOR083W, strain WHI5, active compounds read low 0.938 | S. cerevisiae deletion strains, locus YOR106W, strain vam3, active compounds read low 0.924 | S. cerevisiae deletion strains, locus YOR265W, strain rbl2, active compounds read low 1.01 | S. cerevisiae deletion strains, locus YOR270C, strain vph1, active compounds read low 0.912 | S. cerevisiae deletion strains, locus YOR290C, strain snf2, active compounds read low 0.886 | S. cerevisiae deletion strains, locus YOR316C, strain cot1, active compounds read low 0.979 | S. cerevisiae deletion strains, locus YPL051W, strain arl3, active compounds read low 0.947 | S. cerevisiae deletion strains, locus YPL078C, strain atp4, active compounds read low 0.967 | S. cerevisiae deletion strains, locus YPL106C, strain sse1, active compounds read low 1.03 | S. cerevisiae deletion strains, locus YPL240C, strain hsp82, active compounds read low 0.996 | S. cerevisiae deletion strains, locus YPR119W, strain clb2, active compounds read low 0.992 | S. cerevisiae deletion strains, locus YPR141C, strain kar3, active compounds read low 0.99
active: S. cerevisiae deletion strains, locus YAL013W, strain DEP1, active compounds read low 0.837 | S. cerevisiae deletion strains, locus YBR229C, strain ROT2, active compounds read low 0.853 | S. cerevisiae deletion strains, locus YCL029C, strain bik1, active compounds read low 0.636 | S. cerevisiae deletion strains, locus YDL035C, strain GPR1, active compounds read low 0.825 | S. cerevisiae deletion strains, locus YDL074C, strain BRE1, active compounds read low 0.564 | S. cerevisiae deletion strains, locus YDL101C, strain DUN1, active compounds read low 0.494 | S. cerevisiae deletion strains, locus YDL185W, strain tfp1, active compounds read low 0.332 | S. cerevisiae deletion strains, locus YDL192W, strain arf1, active compounds read low 0.781 | S. cerevisiae deletion strains, locus YDR101C, strain arx1, active compounds read low 0.758 | S. cerevisiae deletion strains, locus YDR137W, strain rgp1, active compounds read low 0.821 | S. cerevisiae deletion strains, locus YDR162C, strain NBP2, active compounds read low 0.826 | S. cerevisiae deletion strains, locus YDR318W, strain mcm21, active compounds read low 0.819 | S. cerevisiae deletion strains, locus YDR388W, active compounds read low 0.879 | S. cerevisiae deletion strains, locus YDR502C, strain sam2, active compounds read low 0.793 | S. cerevisiae deletion strains, locus YER110C, active compounds read low 0.84 | S. cerevisiae deletion strains, locus YER155C, strain BEM2, active compounds read low 0.769 | S. cerevisiae deletion strains, locus YGL078C, strain dbp3, active compounds read low 0.822 | S. cerevisiae deletion strains, locus YGL086W, strain mad1, active compounds read low 0.786 | S. cerevisiae deletion strains, locus YGL248W, strain PDE1, active compounds read low 0.744 | S. cerevisiae deletion strains, locus YGR135W, strain pre9, active compounds read low 0.727 | S. cerevisiae deletion strains, locus YGR229C, strain SMI1, active compounds read low 0.613 | S. cerevisiae deletion strains, locus YGR252W, strain gcn5, active compounds read low 0.648 | S. cerevisiae deletion strains, locus YHR030C, strain SLT2, active compounds read low 0.879 | S. cerevisiae deletion strains, locus YHR079C, strain IRE1 (second series), active compounds read low 0.739 | S. cerevisiae deletion strains, locus YHR129C, strain ARP1, active compounds read low 0.795 | S. cerevisiae deletion strains, locus YHR200W, strain rpn10, active compounds read low 0.84 | S. cerevisiae deletion strains, locus YIL066C, strain RNR3, active compounds read low 0.817 | S. cerevisiae deletion strains, locus YIL125W, strain kgd1, active compounds read low 0.755 | S. cerevisiae deletion strains, locus YIR030C, strain dcg1, active compounds read low 0.884 | S. cerevisiae deletion strains, locus YJL095W, strain BCK1, active compounds read low 0.447 | S. cerevisiae deletion strains, locus YJL134W, strain LCB3, active compounds read low 0.924 | S. cerevisiae deletion strains, locus YJL187C, strain SWE1 (second series), active compounds read low 0.394 | S. cerevisiae deletion strains, locus YJR043C, strain POL32, active compounds read low 0.709 | S. cerevisiae deletion strains, locus YKL009W, strain mrt4, active compounds read low 0.859 | S. cerevisiae deletion strains, locus YKL085W, strain MDH1 (second series), active compounds read low 0.799 | S. cerevisiae deletion strains, locus YKL085W, strain MDH1, active compounds read low 0.799 | S. cerevisiae deletion strains, locus YKR001C, strain vps1, active compounds read low 0.567 | S. cerevisiae deletion strains, locus YLR039C, strain RIC1, active compounds read low 0.506 | S. cerevisiae deletion strains, locus YLR058C, strain SHM2, active compounds read low 0.311 | S. cerevisiae deletion strains, locus YLR268W, strain sec22, active compounds read low 0.789 | S. cerevisiae deletion strains, locus YLR371W, strain rom2, active compounds read low 0.715 | S. cerevisiae deletion strains, locus YLR418C, strain cdc73, active compounds read low 0.534 | S. cerevisiae deletion strains, locus YML016C, strain PPZ1, active compounds read low 0.829 | S. cerevisiae deletion strains, locus YML032C, strain rad52, active compounds read low 0.746 | S. cerevisiae deletion strains, locus YML124C, strain tub3, active compounds read low 0.885 | S. cerevisiae deletion strains, locus YMR058W, strain fet3, active compounds read low 0.682 | S. cerevisiae deletion strains, locus YMR223W, strain ubp8, active compounds read low 0.783 | S. cerevisiae deletion strains, locus YMR263W, strain SAP30, active compounds read low 0.774 | S. cerevisiae deletion strains, locus YMR307W, strain GAS1, active compounds read low 0.57 | S. cerevisiae deletion strains, locus YNL067W, strain RPL9B, active compounds read low 0.842 | S. cerevisiae deletion strains, locus YNL233W, strain BNI4, active compounds read low 0.792 | S. cerevisiae deletion strains, locus YNL250W, strain rad50, active compounds read low 0.824 | S. cerevisiae deletion strains, locus YNL271C, strain bni1, active compounds read low 0.646 | S. cerevisiae deletion strains, locus YNL298W, strain CLA4, active compounds read low 0.766 | S. cerevisiae deletion strains, locus YNL307C, strain MCK1, active compounds read low 0.714 | S. cerevisiae deletion strains, locus YNR052C, strain pop2, active compounds read low 0.65 | S. cerevisiae deletion strains, locus YOL147C, strain pex11, active compounds read low 0.588 | S. cerevisiae deletion strains, locus YOR061W, strain CKA2, active compounds read low 0.869 | S. cerevisiae deletion strains, locus YOR069W, strain VPS5, active compounds read low 0.848 | S. cerevisiae deletion strains, locus YOR136W, strain idh2, active compounds read low 0.905 | S. cerevisiae deletion strains, locus YOR144C, strain elg1, active compounds read low 0.686 | S. cerevisiae deletion strains, locus YOR184W, strain ser1, active compounds read low 0.669 | S. cerevisiae deletion strains, locus YPL055C, strain LGE1, active compounds read low 0.744 | S. cerevisiae deletion strains, locus YPL241C, strain CIN2, active compounds read low 0.911 | S. cerevisiae deletion strains, locus YPR163C, strain tif3, active compounds read low 0.643 | S. cerevisiae deletion strains, locus YPR167C, strain met16, active compounds read low 0.815 | S. cerevisiae deletion strains, strain wtn01, active compounds read low 0.767 | S. cerevisiae strains, strain wild type, active compounds read low 0.772
